Test results published in PubChem BioAssay (Tox21).
Several values for one entry are separate records, joined by “and”; a condition that tells them apart may be missing. Equal values may be shown once. Results filed as inconclusive are left out. Some compounds were tested as several samples or in several runs, with calls that do not always agree. Activity calls are given as the source filed them. Calls come from the whole dose curve; as a rule, active = well fitted curve in the direction sought with a large enough effect in the repeat runs; inconclusive = weak or mixed curves; inactive = no such curve, though single readings can be large; an effect the other way counts as inactive or inconclusive.

Experiments:
[1] = qHTS RealTime-Glo MT Cell Viability Assay in HepG2 cells - 40 hour (AID 1224870); note: nearly all actives have a fitted effect of over 50% in size
Method in brief: (§1)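 HepG2 cells mixed with RealTime-Glo MT reagents (NanoLuc plus cell-permeant prosubstrate) were seeded at 600 cells/well, incubated 5 h at 37 C/5% CO2, then pinned with compounds in DMSO; nonlytic luminescence tracked viability during 40 h treatment.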

[2] = A CellTox Green Cytotoxicity Assay to monitor cytotoxicity in HEK293 cells - 40 hour (AID 1224871); note: nearly all actives have a fitted effect of over 45% in size; note: potency is the fitted concentration of half-maximal effect
Method in brief: (§2)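 Dead-cell fluorescence measured kinetically: asymmetric cyanine dye, HEK293, 600 cells/well, 5 h settle, 23 nL cpd/DMSO, 37 C, reads 0–40 h every 8 h.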

[3] = qHTS RealTime-Glo MT Cell Viability Assay in HepG2 cells - 8 hour (AID 1224873); note: nearly all actives have a fitted effect of over 55% in size
Method in brief: as §1

[4] = qHTS RealTime-Glo MT Cell Viability Assay in HEK293 cells - 40 hour (AID 1224874); conditions: RealTime-Glo luminescence; max response: stronger effect = lower value; note: nearly all actives have a fitted effect of over 50% in size
Method in brief: (§3)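 600 HEK293 cells per well, dispensed already mixed with RealTime-Glo MT reagents. Compound dosing came 5 h later. The same wells were read for luminescence at 0, 8, 16, 24, 32 and 40 h of exposure at 37 C.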

[5] = A CellTox Green Cytotoxicity Assay to monitor cytotoxicity in HepG2 cells - 16 hour (AID 1224876); note: nearly all actives have a fitted effect of over 45% in size; note: potency is the fitted concentration of half-maximal effect
Method in brief: (§4)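 First, HepG2 cells (600/well) mixed with reagent were plated; second, after 5 h at 37 C they received compounds via pintool; third, fluorescence was measured at 0 h through 40 h at 8 h intervals.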

[6] = qHTS RealTime-Glo MT Cell Viability Assay in HepG2 cells - 32 hour (AID 1224877); note: nearly all actives have a fitted effect of over 55% in size
Method in brief: (§5)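 Tox21 10K library screened in qHTS format on HepG2 cells carrying RealTime-Glo reagents. Compounds were added after a 5 h preincubation, and the luminescent signal from continuous culture was measured repeatedly during 40 h treatment.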

[7] = A CellTox Green Cytotoxicity Assay to monitor cytotoxicity in HepG2 cells - 40 hour (AID 1224879); note: nearly all actives have a fitted effect of over 40% in size
Method in brief: as §4

[8] = qHTS RealTime-Glo MT Cell Viability Assay in HEK293 cells - 0 hour (AID 1224880); note: top concentration of the series differs between compounds; nearly all actives have a fitted effect of over 45% in size
Method in brief: as §3

[9] = A CellTox Green Cytotoxicity Assay to monitor cytotoxicity in HEK293 cells - 8 hour (AID 1224884); note: nearly all actives have a fitted effect of over 35% in size
Method in brief: as §2

[10] = qHTS RealTime-Glo MT Cell Viability Assay in HepG2 cells - 16 hour (AID 1224885); note: nearly all actives have a fitted effect of over 50% in size
Method in brief: as §5

[11] = qHTS RealTime-Glo MT Cell Viability Assay in HEK293 cells - 24 hour (AID 1224886); note: top concentration of the series differs between compounds; nearly all actives have a fitted effect of over 50% in size
Method in brief: (§6)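 Luminescence generated by NanoLuc from substrate produced by living HEK293 cells served as the viability signal. Each value reflects the reading at its stated time point during continuous 40 h compound exposure at 37 C.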

[12] = qHTS RealTime-Glo MT Cell Viability Assay in HEK293 cells - 8 hour (AID 1224887)
Method in brief: as §3

[13] = A CellTox Green Cytotoxicity Assay to monitor cytotoxicity in HEK293 cells - 16 hour (AID 1224888); note: nearly all actives have a fitted effect of over 35% in size
Method in brief: as §2

[14] = qHTS RealTime-Glo MT Cell Viability Assay in HepG2 cells - 0 hour (AID 1224889); note: nearly all actives have a fitted effect of over 50% in size
Method in brief: as §5

[15] = qHTS RealTime-Glo MT Cell Viability Assay in HEK293 cells - 16 hour (AID 1224872)
Method in brief: as §6

[16] = A CellTox Green Cytotoxicity Assay to monitor cytotoxicity in HepG2 cells - 24 hour (AID 1224878); note: nearly all actives have a fitted effect of over 45% in size
Method in brief: as §4

[17] = A CellTox Green Cytotoxicity Assay to monitor cytotoxicity in HepG2 cells - 32 hour (AID 1224883); note: nearly all actives have a fitted effect of over 50% in size
Method in brief: as §4

[18] = A CellTox Green Cytotoxicity Assay to monitor cytotoxicity in HEK293 cells - 32 hour (AID 1224881); note: nearly all actives have a fitted effect of over 40% in size; note: potency is the fitted concentration of half-maximal effect
Method in brief: as §2

[19] = A CellTox Green Cytotoxicity Assay to monitor cytotoxicity in HepG2 cells - 0 hour (AID 1224882); note: nearly all actives have a fitted effect of over 35% in size; note: potency is the fitted concentration of half-maximal effect
Method in brief: as §4

[20] = A CellTox Green Cytotoxicity Assay to monitor cytotoxicity in HEK293 cells - 24 hour (AID 1224875)
Method in brief: as §2
% is set by controls: 0 for no effect and ±100 for the full control effect.

C/C=C(\C)C#N
inactive: Potency [1] | Potency [2] | Potency [3] | max response [4] -3.01% | Potency [5] | Potency [6] | Potency [7] | Potency [8] | Potency [9] | Potency [10] | Potency [11] | Potency [12] | Potency [13] | Potency [14]

C[C@H]1C[C@@H](O)CC(C)(C)C1
inactive: Potency [1] | Potency [15] | Potency [3] | max response [4] -10.6% | Potency [5] | Potency [6] | Potency [16] | Potency [7] | Potency [8] | Potency [17] | Potency [10] | Potency [11] | Potency [12] | Potency [14]

COC(=O)c1c(Cl)c(Cl)c(C(=O)OC)c(Cl)c1Cl
inactive and 43.6 µM (active): Potency [18]
inactive and 38.9 µM (active): Potency [2]
inactive and 77.6 nM (active): Potency [5]
inactive: Potency [1] | Potency [3] | Potency [6] | Potency [16] | Potency [17] | Potency [9] | Potency [10] | Potency [13] | Potency [14]
inactive and 138 nM (active): Potency [19]

Cc1cccn2c(=O)c(-c3nnn[nH]3)cnc12
inactive: activity change, negative = cytotoxic [1] 2.03% [at 15.8 µM] | Potency [2] | viability change, negative = cytotoxic [3] -11% [at 15.8 µM] | max response [4] 1.37% | activity change [20] 11.9% [at 15.8 µM, stronger effect = higher value] | cytotoxicity increase [5] 6.14% [at 15.8 µM] | activity change, negative = cytotoxic [6] 3.38% [at 15.8 µM] | cytotoxicity increase [7] 1.54% [at 15.8 µM] | activity change, negative = cytotoxicity [8] 7.45% [at 15.8 µM] | Potency [18] | cytotoxicity [19] 0.312% [at 15.8 µM] | cytotoxicity increase [17] 2.82% [at 15.8 µM] | cytotoxicity increase [9] 9.95% [at 15.8 µM] | activity change, negative = cytotoxic [10] -6.35% [at 15.8 µM] | activity change, negative = cytotoxicity [11] 2.84% [at 15.8 µM] | activity change, negative = cytotoxicity [12] -0.563% [at 15.8 µM] | activity change [13] 17.3% [at 15.8 µM, stronger effect = higher value] | activity change, negative = cytotoxicity [14] -3.79% [at 15.8 µM]

NS(=O)(=O)c1cc2c(cc1Cl)NC(C1CC3C=CC1C3)NS2(=O)=O (centres undefined)
inactive: Potency [1] | Potency [2] | Potency [3] | Potency [5] | Potency [6] | Potency [16] | Potency [7] | Potency [8] | Potency [19] | Potency [17] | Potency [9] | Potency [10] | Potency [11] | Potency [13] | Potency [14]

O=C(CCCN1CCN(c2ccccn2)CC1)c1ccc(F)cc1
inactive: Potency [1] | Potency [2] | Potency [3] | Potency [20] | Potency [5] | Potency [6] | Potency [16] | Potency [7] | Potency [8] | Potency [18] | Potency [19] | Potency [17] | Potency [9] | Potency [10] | Potency [13] | Potency [14]

C[C@@H]1CCN(C(=O)[C@H](CCCN=C(N)N)NS(=O)(=O)c2cccc3c2NC[C@H](C)C3)[C@@H](C(=O)O)C1
inactive: Potency [1] | Potency [2] | Potency [3] | max response [4] 4.96% | Potency [5] | Potency [6] | Potency [16] | Potency [7] | Potency [8] | Potency [19] | Potency [17] | Potency [9] | Potency [10] | Potency [11] | Potency [12] | Potency [13] | Potency [14]

CC(C)NC(=O)NC(C)C
inactive: Potency [2] | Potency [15] | Potency [3] | max response [4] 4.41% | Potency [20] | Potency [5] | Potency [6] | Potency [16] | Potency [7] | Potency [8] | Potency [18] | Potency [19] | Potency [17] | Potency [9] | Potency [10] | Potency [11] | Potency [12] | Potency [13] | Potency [14]

CC(C)(O)C#CC(C)(C)O
inactive: Potency [1] | Potency [2] | Potency [3] | max response [4] 4.69% | Potency [20] | Potency [5] | Potency [6] | Potency [7] | Potency [8] | Potency [18] | Potency [19] | Potency [17] | Potency [9] | Potency [10] | Potency [11] | Potency [12] | Potency [14]

COc1ccc2c(c1)CCCC2=O
inactive: Potency [1] | Potency [2] | Potency [3] | Potency [5] | Potency [6] | Potency [16] | Potency [7] | Potency [8] | Potency [18] | Potency [19] | Potency [9] | Potency [10] | Potency [11] | Potency [12] | Potency [13] | Potency [14]

CC/C=C\CCOC(C)=O
inactive: Potency [2] | Potency [15] | Potency [3] | max response [4] -1.39% | Potency [20] | Potency [5] | Potency [6] | Potency [16] | Potency [7] | Potency [8] | Potency [18] | Potency [19] | Potency [17] | Potency [9] | Potency [10] | Potency [11] | Potency [12] | Potency [14]

CCCCCCCCCCCC
inactive: Potency [1] | Potency [2] | Potency [3] | max response [4] 0.33% | Potency [5] | Potency [6] | Potency [7] | Potency [8] | Potency [18] | Potency [9] | Potency [10] | Potency [11] | Potency [12] | Potency [13] | Potency [14]

CCOC(=O)Nc1ccc(NCc2ccc(F)cc2)nc1N
inactive: Potency [1] | Potency [2] | Potency [3] | max response [4] -2.14% | Potency [5] | Potency [6] | Potency [16] | Potency [7] | Potency [8] | Potency [18] | Potency [19] | Potency [17] | Potency [9] | Potency [10] | Potency [11] | Potency [12] | Potency [13] | Potency [14]

CN1N=C(C(N)=O)CCC1=O
inactive: Potency [2] | Potency [15] | Potency [3] | max response [4] 0.803% | Potency [20] | Potency [5] | Potency [6] | Potency [16] | Potency [7] | Potency [8] | Potency [18] | Potency [19] | Potency [17] | Potency [9] | Potency [10] | Potency [11] | Potency [12] | Potency [13] | Potency [14]
